The entries come from a sample that favours hits as a whole.
Vaccinia stage – Vaccinia orthopox stage-specific inhibition. activity change (mCherry), % (test concentration not listed). 89,000 compounds, 0.01% hits. AID 1053133. Vaccinia-infected cells, mCherry/Venus stage reporter fluorescence; hits give low values; in the data active = activity change below about -37%, passing the limit was not always enough; tested in A549 cells
The depositor's hits bear a star.

How did O=C(C[C@H]1C=C[C@H](NC(=O)Nc2cc(F)ccc2F)[C@H](CO)O1)Nc1ccc(-c2ccccc2)cc1 do in these assays?
Vaccinia stage: -7

How did Cc1cccc(NC(=O)Nc2ccc3c(c2)C(=O)N(C)[C@H]2CC[C@@H](CC(=O)O)O[C@@H]2CO3)c1 do in these assays?
Vaccinia stage: 0

Results for CCCNC(=O)N1C[C@@H](O)COC[C@@H]2O[C@@H](CC(=O)NCCCN3CCOCC3)CC[C@H]21 ?
Vaccinia stage: 12

Results for C[C@H](CO)N1C[C@H](C)[C@@H](CN(C)C(=O)Nc2ccc(F)cc2)OCCCC[C@H](C)Oc2ccc(NS(=O)(=O)c3cn(C)cn3)cc2C1=O ?
Vaccinia stage: 1

What do the screens show for `C[C@@H](O)C#Cc1ccc2c(c1)O[C@@H](CN(C)Cc1ccc(-c3ccccc3)cc1)[C@@H](C)CN([C@@H](C)CO)S2(=O)=O`?
Vaccinia stage: -92*

Results for COc1ccc(S(=O)(=O)N(C)C[C@H]2Oc3ncc(C#CC4(O)CCCC4)cc3C(=O)N([C@H](C)CO)C[C@H]2C)cc1 ?
Vaccinia stage: -5

Results for COc1ccc(S(=O)(=O)Nc2ccc3c(c2)C(=O)N([C@@H](C)CO)C[C@H](C)[C@H](CN(C)S(=O)(=O)c2ccccc2)OCCCC[C@@H](C)O3)cc1 ?
Vaccinia stage: 1

How did COc1ccc(CN(C)C[C@@H]2OCCCC[C@@H](C)Oc3ccc(NS(=O)(=O)c4cccs4)cc3C(=O)N([C@@H](C)CO)C[C@H]2C)cc1 do in these assays?
Vaccinia stage: -33

Results for CC=Cc1ccc2n(c1=O)C[C@H]1[C@H](CO)[C@@H](C(=O)NCCc3cn(C)cn3)N(C(=O)C3CCCC3)[C@@H]21 (mixture of isomers) ?
Vaccinia stage: 20

How did OC[C@@H]1Nc2ccc(-c3cccc(F)c3)cc2[C@@H]2[C@H]1CCN2Cc1ccc(F)cc1 do in these assays?
Vaccinia stage: -18

What do the screens show for `COCC(=O)N1C[C@@H](C)[C@H](OC)CN(C)C(=O)c2cc(NC(=O)c3ccc(-c4ccccc4)cc3)ccc2OC[C@H]1C`?
Vaccinia stage: -23

How did O=C(Nc1ccc(C(F)(F)F)cc1)Nc1ccc2c(c1)[C@H]1C[C@@H](CC(=O)N3CCc4ccccc4C3)O[C@H](CO)[C@H]1O2 do in these assays?
Vaccinia stage: -32

How did C/C=C/c1ccc2c(c1)O[C@@H](CN(C)C(=O)Nc1ccc(F)cc1)[C@@H](C)CN([C@@H](C)CO)S2(=O)=O do in these assays?
Vaccinia stage: -28

What do the screens show for `OC[C@H]1Nc2ccc(-c3ccccc3)cc2[C@H]2[C@@H]1CCN2Cc1ccc(F)cc1`?
Vaccinia stage: -50*

How did C[C@H](CO)N1C[C@H](C)[C@H](CN(C)Cc2ccc3c(c2)OCO3)Oc2ccc(NS(C)(=O)=O)cc2C1=O do in these assays?
Vaccinia stage: -7

What do the screens show for `O=C(C1=C[C@@H](c2ccc(Br)cc2)C[C@@H](OCCCCO)O1)N1CCCCCCC1`?
Vaccinia stage: 0

How did C[C@@H]1CN([C@@H](C)CO)C(=O)Cc2cc(NC(=O)C3CC3)ccc2O[C@H]1CN(C)CC1CC1 do in these assays?
Vaccinia stage: 5

What do the screens show for `COc1ccc(-c2cn(CC[C@H]3CC[C@H](NS(=O)(=O)c4ccccc4C)[C@@H](CO)O3)nn2)cc1`?
Vaccinia stage: 2

How did COc1ccc2c3c(n(C)c2c1)[C@@H](CO)NCC31CN(CC2CC2)C1 do in these assays?
Vaccinia stage: 4

What do the screens show for `O=C(Nc1ccccc1F)N1C[C@@H]2N[C@H](C1)C2c1ccc(/C=C/c2ccccc2)cc1` (stereo partly drawn)?
Vaccinia stage: -17

What do the screens show for `Cc1ccccc1-c1ccc(C2[C@H]3CNC[C@@H]2N3S(=O)(=O)c2ccc(Cl)cc2)cc1` (stereo partly drawn)?
Vaccinia stage: 8

What do the screens show for `C[C@H](CO)N1C[C@H](C)[C@@H](CN(C)C(=O)c2ccccc2)OCCCC[C@H](C)Oc2ccc(NS(=O)(=O)c3ccc(F)cc3)cc2C1=O`?
Vaccinia stage: -21

What do the screens show for `C[C@@H]1CCCCO[C@H](CN(C)C(=O)Nc2ccc(C(F)(F)F)cc2)[C@@H](C)CN([C@H](C)CO)C(=O)c2cc(NC(=O)Nc3cccc4ccccc34)ccc2O1`?
Vaccinia stage: 9

Results for CCCC#Cc1ccc([C@H]2[C@@H](CO)N3C(=O)CN(C(=O)Nc4ccc(F)cc4)C[C@@H]23)cc1 ?
Vaccinia stage: -13

What do the screens show for `C[C@@H]1CN([C@@H](C)CO)C(=O)c2ccccc2-c2ccccc2CO[C@@H]1CN(C)C(=O)[C@H](C)c1ccccc1`?
Vaccinia stage: 5

How did O=C(NC[C@@H]1CC[C@@H]2[C@@H](CN2S(=O)(=O)c2ccccc2[N+](=O)[O-])O1)C1CCOCC1 do in these assays?
Vaccinia stage: 13

How did O=C(Nc1ccc2c(c1)OCO2)N[C@H]1CC[C@@H](CC(=O)N2CCN(c3ccccc3)CC2)O[C@@H]1CO do in these assays?
Vaccinia stage: -7

What do the screens show for `CO[C@@H]1CN(C)C(=O)c2ccc(NC(=O)Cc3ccccc3)cc2OC[C@H](C)N(CC2CC2)C[C@H]1C`?
Vaccinia stage: 6

Results for O=C(Cc1ccncc1)NCC[C@@H]1CC[C@@H](NC(=O)Nc2ccc(Cl)cc2)[C@@H](CO)O1 ?
Vaccinia stage: 15

What do the screens show for `CO[C@H](CN(C)Cc1cc(F)ccc1F)[C@H](C)CN([C@@H](C)CO)S(=O)(=O)c1ccc(F)cc1`?
Vaccinia stage: -2

How did CCNC(=O)C[C@H]1CC[C@@H](NS(=O)(=O)c2ccc(F)cc2)[C@@H](CO)O1 do in these assays?
Vaccinia stage: 10

How did Cc1cc(C(=O)Nc2cccc3c2O[C@@H](CN(C)C(=O)Nc2cccc4ccccc24)[C@@H](C)CN([C@H](C)CO)C3=O)n(C)n1 do in these assays?
Vaccinia stage: 7

What do the screens show for `C[C@H](CO)N1C[C@H](C)[C@H](CN(C)C(=O)Nc2ccc3c(c2)OCO3)Oc2cc(C#Cc3cccnc3)ccc2S1(=O)=O`?
Vaccinia stage: 1

How did C[C@@H]1CN([C@H](C)CO)C(=O)c2cc(NC(=O)Nc3ccc4c(c3)OCO4)ccc2O[C@@H]1CN(C)C do in these assays?
Vaccinia stage: 16

What do the screens show for `CO[C@@H]1CN(C)C(=O)c2cc(NC(=O)C3CC3)ccc2OC[C@@H](C)N(Cc2ccncc2)C[C@H]1C`?
Vaccinia stage: -4

What do the screens show for `Cc1ccc(S(=O)(=O)Nc2ccc3c(c2)C(=O)N([C@@H](C)CO)C[C@H](C)[C@H](CN(C)C(=O)Nc2ccc(F)cc2)O3)cc1`?
Vaccinia stage: 7

What do the screens show for `C[C@H](O)C#Cc1ccc2c(c1)O[C@H](CN(C)Cc1ccccc1)[C@@H](C)CN([C@@H](C)CO)S2(=O)=O`?
Vaccinia stage: -26

How did COc1cccc(-c2cccc(-c3nc(C(=O)NCc4ccc(Oc5ccccc5)cc4)cc4c3[C@@H](CCO)N(S(=O)C(C)(C)C)C4)c2)c1 (stereo partly drawn) do in these assays?
Vaccinia stage: -1

Results for COc1ccccc1-c1ccc2c(c1)[C@@H]1[C@@H](CCN1C(=O)C1CC1)[C@@H](CO)N2 ?
Vaccinia stage: -31

How did COc1cccc(-c2ccc([C@@H]3[C@@H](CO)N(C(C)=O)C34CN(C(C)=O)C4)cc2)c1 do in these assays?
Vaccinia stage: -4

What do the screens show for `C[C@H](CO)N1C[C@H](C)[C@@H](CN(C)Cc2ccccc2)Oc2cc(C#C[C@@H](C)O)ccc2S1(=O)=O`?
Vaccinia stage: -16

Results for O=C(C1CCCC1)N1CC(=O)N2[C@@H](CO)[C@H](c3ccc(C#CCc4ccccc4)cc3)[C@@H]2C1 ?
Vaccinia stage: -12

Results for COc1ccc(-c2ccc(C3[C@H]4CNC[C@@H]3N4C(=O)Nc3ccc(C(F)(F)F)cc3)cc2)cc1 (stereo partly drawn) ?
Vaccinia stage: -3

Results for C[C@@H]1CCCCO[C@H](CN(C)C(=O)Nc2ccc(F)cc2)[C@@H](C)CN([C@@H](C)CO)C(=O)c2cc(NC(=O)C3CCCCC3)ccc2O1 ?
Vaccinia stage: -27

Screens (PubChem)
